# Measurements as given in paper PMC7862700, “An all-to-all approach to the identification of sequence-specific readers for epigenetic DNA modifications on cytosine”.
# Columns and labels:
# Assay in all cases: DAPPL (digital affinity profiling via proximity ligation, sequencing); 10 mM Tris-HCl pH 7.5, 50 mM NaCl, 1 mM DTT, 4% glycerol, room temperature, 30 min; GST-TFs on glutathione beads, 16-mer random dsDNA library, 0.1% formaldehyde crosslink after washing; high values mean tight binding
# FLI1 = target: T1, FLI1 (Homo sapiens, UniProt Q01543 1-452); details: protein: recombinant; tags: N-terminal GST; dsDNA, one strand shown
# T1 sequence: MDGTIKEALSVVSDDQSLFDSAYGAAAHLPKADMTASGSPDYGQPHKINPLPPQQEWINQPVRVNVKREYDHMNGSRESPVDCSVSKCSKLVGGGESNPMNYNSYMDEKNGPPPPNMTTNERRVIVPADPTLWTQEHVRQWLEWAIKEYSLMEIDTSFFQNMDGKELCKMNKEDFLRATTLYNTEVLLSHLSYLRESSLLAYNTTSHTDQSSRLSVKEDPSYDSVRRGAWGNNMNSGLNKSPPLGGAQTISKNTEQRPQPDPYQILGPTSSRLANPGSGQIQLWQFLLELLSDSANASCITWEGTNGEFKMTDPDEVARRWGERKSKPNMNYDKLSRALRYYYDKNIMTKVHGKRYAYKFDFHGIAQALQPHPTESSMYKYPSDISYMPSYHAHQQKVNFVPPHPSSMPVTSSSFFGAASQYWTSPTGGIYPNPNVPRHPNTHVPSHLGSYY
# Method in brief: (§1)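 Binding signal is given per hexamer as its read frequency for a factor divided by its frequency in the tag-only sample. GST-fused human transcription factors were expressed in yeast, captured on glutathione beads, barcoded with DNA and pooled with that sample, then incubated with 200 nmole of a 16-mer random double-stranded DNA library in Tris/NaCl/DTT/glycerol buffer for 30 min at room temperature. The pools were then washed, crosslinked, proximity-ligated, amplified by PCR and sequenced on an Illumina NextSeq500.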
# ELK1 = target: T2, ELK1 (Homo sapiens, UniProt P19419 1-428); details: protein: recombinant; tags: N-terminal GST; dsDNA, one strand shown
# T2 sequence: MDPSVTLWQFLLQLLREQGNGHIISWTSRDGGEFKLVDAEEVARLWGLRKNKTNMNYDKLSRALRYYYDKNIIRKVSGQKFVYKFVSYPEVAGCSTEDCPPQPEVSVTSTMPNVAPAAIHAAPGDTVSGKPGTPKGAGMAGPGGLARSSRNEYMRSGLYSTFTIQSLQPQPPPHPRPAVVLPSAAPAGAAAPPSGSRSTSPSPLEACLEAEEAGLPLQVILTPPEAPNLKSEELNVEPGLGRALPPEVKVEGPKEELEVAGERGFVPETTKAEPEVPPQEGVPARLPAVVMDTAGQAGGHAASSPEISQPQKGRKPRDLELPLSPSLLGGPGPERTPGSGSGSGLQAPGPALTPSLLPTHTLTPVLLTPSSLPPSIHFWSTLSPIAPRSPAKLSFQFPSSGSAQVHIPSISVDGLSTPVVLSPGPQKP
# Method in brief: as §1
# GABPA = target: T3, GABPA (Homo sapiens, UniProt Q06546 1-454); details: protein: recombinant; tags: N-terminal GST; dsDNA, one strand shown
# T3 sequence: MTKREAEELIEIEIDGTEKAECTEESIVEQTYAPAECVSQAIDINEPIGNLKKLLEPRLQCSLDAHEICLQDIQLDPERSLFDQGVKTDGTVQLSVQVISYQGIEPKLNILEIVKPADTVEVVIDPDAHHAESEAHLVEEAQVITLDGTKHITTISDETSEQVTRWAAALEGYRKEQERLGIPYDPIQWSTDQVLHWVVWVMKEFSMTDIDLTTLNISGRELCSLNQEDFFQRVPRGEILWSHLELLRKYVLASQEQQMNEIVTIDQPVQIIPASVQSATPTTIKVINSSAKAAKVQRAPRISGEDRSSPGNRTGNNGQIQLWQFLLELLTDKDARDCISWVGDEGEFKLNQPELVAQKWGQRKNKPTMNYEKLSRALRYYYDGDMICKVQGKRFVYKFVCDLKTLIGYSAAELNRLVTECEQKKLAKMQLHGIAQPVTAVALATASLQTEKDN
# Method in brief: as §1
# ERG = target: T4, ERG (Homo sapiens, UniProt P11308 1-479); details: protein: recombinant; tags: N-terminal GST; dsDNA, one strand shown
# T4 sequence: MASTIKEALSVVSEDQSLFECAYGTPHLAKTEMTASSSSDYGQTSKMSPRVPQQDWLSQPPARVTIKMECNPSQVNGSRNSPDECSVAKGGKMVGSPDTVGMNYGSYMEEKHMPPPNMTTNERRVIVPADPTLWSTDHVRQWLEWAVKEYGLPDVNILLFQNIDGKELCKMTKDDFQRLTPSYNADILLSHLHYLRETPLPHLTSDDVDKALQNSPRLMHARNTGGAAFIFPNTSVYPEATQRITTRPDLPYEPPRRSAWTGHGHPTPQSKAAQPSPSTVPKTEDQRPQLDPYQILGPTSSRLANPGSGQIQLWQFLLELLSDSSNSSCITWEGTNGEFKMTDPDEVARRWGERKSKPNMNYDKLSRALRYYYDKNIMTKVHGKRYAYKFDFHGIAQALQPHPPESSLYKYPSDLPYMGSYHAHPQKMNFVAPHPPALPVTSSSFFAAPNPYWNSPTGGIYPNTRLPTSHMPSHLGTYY
# Method in brief: as §1
# ELF1 = ELF1 (Homo sapiens, UniProt P32519 1-619); details: protein: recombinant; tags: N-terminal GST; dsDNA, one strand shown
# Chain of ELF1 (P32519 whole entry): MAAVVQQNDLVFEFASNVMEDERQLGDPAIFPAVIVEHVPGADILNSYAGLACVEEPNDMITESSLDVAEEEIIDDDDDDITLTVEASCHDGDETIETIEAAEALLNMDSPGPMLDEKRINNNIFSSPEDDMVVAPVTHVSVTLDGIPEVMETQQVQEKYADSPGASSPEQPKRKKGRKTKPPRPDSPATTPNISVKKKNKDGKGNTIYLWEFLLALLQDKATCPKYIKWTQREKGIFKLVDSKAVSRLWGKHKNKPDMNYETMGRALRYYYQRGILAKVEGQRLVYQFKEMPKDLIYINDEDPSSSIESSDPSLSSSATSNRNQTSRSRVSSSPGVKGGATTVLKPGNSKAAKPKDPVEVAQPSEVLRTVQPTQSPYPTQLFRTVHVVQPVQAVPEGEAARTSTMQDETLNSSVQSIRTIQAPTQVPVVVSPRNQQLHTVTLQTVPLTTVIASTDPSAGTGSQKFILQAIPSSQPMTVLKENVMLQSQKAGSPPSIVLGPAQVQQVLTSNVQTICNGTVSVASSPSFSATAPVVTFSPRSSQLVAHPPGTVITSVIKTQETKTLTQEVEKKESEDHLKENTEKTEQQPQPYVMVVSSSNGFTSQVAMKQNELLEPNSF
# Method in brief: as §1
# EHF = target: T5, EHF (Homo sapiens, UniProt Q9NZC4 1-300); details: protein: recombinant; tags: N-terminal GST; dsDNA, one strand shown
# T5 sequence: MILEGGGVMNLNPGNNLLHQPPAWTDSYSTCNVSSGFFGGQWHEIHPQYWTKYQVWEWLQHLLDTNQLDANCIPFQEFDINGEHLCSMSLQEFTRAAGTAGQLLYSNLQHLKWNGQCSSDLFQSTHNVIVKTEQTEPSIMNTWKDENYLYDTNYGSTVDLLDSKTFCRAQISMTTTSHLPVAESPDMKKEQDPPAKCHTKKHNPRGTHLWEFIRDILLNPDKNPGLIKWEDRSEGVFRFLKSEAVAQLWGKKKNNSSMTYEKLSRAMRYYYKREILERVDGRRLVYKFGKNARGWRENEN
# Method in brief: as §1
# SPI1 = SPI1 (Homo sapiens, UniProt P17947 1-270); details: protein: recombinant; tags: N-terminal GST; dsDNA, one strand shown
# Method in brief: as §1
# SPIB = SPIB (Homo sapiens, UniProt Q01892 1-262); details: protein: recombinant; tags: N-terminal GST; dsDNA, one strand shown
# Chain of SPIB (Q01892 whole entry): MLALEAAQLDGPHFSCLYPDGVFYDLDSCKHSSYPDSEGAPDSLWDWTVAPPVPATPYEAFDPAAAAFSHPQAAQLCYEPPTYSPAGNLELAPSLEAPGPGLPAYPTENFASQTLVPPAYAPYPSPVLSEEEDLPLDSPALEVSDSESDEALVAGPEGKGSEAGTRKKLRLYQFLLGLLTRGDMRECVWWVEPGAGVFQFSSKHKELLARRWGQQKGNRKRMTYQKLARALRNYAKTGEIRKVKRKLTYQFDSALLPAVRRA
# Method in brief: as §1
# ELK3 = target: T6, ELK3 (Homo sapiens, UniProt P41970 1-407); details: protein: recombinant; tags: N-terminal GST; dsDNA, one strand shown
# T6 sequence: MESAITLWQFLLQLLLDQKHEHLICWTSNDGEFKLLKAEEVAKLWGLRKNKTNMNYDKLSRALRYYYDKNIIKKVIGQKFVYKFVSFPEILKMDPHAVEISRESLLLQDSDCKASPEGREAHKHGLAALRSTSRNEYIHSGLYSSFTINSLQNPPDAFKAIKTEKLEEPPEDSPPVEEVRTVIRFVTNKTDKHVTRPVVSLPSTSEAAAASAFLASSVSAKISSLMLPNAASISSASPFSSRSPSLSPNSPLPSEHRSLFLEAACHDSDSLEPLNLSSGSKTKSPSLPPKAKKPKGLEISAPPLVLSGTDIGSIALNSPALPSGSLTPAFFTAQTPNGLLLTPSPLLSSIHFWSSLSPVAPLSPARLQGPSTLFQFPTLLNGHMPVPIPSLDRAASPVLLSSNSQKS
# Method in brief: as §1
# FEV = target: T7, FEV (Homo sapiens, UniProt Q99581 1-238); details: protein: recombinant; tags: N-terminal GST; dsDNA, one strand shown
# T7 sequence: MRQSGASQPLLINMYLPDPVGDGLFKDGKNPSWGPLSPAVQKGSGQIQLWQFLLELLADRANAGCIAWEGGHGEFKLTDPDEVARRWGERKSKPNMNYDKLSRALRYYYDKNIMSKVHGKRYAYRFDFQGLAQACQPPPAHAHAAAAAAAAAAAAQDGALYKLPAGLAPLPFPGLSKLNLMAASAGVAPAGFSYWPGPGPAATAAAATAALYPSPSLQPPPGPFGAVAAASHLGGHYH
# Method in brief: as §1
# ETV5 = ETV5 (Homo sapiens, UniProt P41161 1-510); details: protein: recombinant; tags: N-terminal GST; dsDNA, one strand shown
# Chain of ETV5 (P41161 whole entry): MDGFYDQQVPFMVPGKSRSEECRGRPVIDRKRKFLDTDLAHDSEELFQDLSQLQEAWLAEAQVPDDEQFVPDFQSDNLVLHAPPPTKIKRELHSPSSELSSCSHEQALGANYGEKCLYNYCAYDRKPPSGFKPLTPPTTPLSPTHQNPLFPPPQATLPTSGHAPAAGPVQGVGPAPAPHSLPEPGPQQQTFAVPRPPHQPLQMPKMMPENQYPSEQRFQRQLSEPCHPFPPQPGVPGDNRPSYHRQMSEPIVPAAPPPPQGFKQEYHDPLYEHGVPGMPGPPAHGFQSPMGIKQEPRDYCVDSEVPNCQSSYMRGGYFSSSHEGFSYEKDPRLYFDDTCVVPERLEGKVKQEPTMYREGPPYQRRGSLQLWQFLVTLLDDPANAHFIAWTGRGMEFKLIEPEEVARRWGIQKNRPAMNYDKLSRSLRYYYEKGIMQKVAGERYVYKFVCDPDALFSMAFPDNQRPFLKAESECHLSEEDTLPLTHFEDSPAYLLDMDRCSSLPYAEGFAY
# Method in brief: as §1
# HSF1 = HSF1 (Homo sapiens, UniProt Q00613 1-529); details: protein: recombinant; tags: N-terminal GST; chain copies: 3; dsDNA, one strand shown
# Chain of HSF1 (Q00613 whole entry): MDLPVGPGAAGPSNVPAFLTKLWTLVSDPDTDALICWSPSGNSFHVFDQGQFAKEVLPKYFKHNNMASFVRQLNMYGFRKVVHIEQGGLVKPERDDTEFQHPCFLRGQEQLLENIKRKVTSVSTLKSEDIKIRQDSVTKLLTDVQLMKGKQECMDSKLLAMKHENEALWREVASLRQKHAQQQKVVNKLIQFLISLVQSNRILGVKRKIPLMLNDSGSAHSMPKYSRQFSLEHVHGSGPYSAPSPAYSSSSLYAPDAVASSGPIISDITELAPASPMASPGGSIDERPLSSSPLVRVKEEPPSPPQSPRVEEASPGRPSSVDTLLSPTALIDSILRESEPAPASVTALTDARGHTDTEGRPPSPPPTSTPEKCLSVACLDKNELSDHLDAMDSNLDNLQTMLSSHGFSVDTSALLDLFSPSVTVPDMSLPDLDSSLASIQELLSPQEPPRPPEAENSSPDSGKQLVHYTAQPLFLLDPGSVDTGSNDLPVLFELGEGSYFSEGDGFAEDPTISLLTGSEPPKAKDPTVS
# Method in brief: as §1
# SPIC = target: T8, SPIC (Homo sapiens, UniProt Q8N5J4 1-248); details: protein: recombinant; tags: N-terminal GST; dsDNA, one strand shown
# T8 sequence: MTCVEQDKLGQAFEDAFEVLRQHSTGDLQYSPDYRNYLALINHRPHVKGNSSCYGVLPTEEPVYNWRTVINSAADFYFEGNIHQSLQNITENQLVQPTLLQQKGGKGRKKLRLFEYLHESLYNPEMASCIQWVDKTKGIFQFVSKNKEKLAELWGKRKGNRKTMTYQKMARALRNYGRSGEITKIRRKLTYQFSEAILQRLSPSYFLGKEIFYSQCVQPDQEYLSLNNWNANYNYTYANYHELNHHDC
# Method in brief: as §1
# ELF4 = ELF4 (Homo sapiens, UniProt Q99607 1-663); details: protein: recombinant; tags: N-terminal GST; dsDNA, one strand shown
# Chain of ELF4 (Q99607 whole entry): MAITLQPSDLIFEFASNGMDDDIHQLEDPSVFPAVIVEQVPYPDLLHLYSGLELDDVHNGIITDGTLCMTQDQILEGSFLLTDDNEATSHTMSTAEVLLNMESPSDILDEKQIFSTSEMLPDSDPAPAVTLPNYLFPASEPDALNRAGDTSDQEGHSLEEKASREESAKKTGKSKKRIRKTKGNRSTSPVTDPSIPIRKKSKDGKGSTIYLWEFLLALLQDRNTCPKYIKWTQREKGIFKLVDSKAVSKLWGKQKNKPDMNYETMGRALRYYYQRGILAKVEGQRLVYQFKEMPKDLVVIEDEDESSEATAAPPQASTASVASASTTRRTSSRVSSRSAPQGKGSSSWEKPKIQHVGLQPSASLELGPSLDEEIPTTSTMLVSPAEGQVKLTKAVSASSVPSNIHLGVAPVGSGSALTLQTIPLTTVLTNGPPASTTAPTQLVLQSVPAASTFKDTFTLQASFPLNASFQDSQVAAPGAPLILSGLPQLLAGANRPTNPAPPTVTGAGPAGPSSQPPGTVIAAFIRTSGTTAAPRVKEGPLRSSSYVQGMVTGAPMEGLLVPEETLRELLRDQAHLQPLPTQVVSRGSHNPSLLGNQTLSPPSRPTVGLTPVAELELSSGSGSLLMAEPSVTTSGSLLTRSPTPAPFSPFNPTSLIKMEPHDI
# Method in brief: as §1
# ELK4 = target: T9, ELK4 (Homo sapiens, UniProt P28324-2 1-405); details: protein: recombinant; tags: N-terminal GST; dsDNA, one strand shown
# T9 sequence: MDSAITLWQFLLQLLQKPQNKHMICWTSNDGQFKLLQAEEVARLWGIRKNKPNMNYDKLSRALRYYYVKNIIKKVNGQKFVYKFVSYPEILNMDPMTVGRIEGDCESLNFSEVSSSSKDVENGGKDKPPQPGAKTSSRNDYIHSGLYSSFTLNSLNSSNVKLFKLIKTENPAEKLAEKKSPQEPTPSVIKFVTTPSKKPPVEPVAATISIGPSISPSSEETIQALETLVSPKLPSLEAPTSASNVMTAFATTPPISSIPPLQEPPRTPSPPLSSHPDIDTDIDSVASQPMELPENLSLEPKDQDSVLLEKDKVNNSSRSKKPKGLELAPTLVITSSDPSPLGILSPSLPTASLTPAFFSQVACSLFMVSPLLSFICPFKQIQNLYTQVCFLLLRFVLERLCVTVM
# Method in brief: as §1
# ETV2 = target: T10, ETV2 (Homo sapiens, UniProt O00321 1-342); details: protein: recombinant; tags: N-terminal GST; dsDNA, one strand shown
# T10 sequence: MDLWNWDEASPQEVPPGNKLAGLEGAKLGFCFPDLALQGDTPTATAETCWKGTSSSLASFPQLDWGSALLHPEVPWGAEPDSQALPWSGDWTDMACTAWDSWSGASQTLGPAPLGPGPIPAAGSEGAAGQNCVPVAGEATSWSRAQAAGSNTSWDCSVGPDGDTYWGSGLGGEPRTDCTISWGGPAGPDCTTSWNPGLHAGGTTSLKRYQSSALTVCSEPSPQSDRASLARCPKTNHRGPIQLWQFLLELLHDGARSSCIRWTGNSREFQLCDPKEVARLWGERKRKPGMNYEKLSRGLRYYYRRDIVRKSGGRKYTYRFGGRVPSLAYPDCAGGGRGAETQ
# Method in brief: as §1
# ELF3 = target: T11, ELF3 (Homo sapiens, UniProt P78545 1-371); details: protein: recombinant; tags: N-terminal GST; dsDNA, one strand shown
# T11 sequence: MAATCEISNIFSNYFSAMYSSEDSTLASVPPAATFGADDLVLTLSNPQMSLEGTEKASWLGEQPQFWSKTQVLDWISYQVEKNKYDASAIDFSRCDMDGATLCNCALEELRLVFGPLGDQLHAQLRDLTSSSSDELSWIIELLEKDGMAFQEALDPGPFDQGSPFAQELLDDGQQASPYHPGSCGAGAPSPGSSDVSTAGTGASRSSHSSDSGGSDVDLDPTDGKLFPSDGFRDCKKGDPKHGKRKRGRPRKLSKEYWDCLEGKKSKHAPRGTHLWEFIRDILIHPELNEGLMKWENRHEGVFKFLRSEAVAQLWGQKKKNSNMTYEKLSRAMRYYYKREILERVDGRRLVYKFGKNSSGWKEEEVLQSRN
# Method in brief: as §1
# CRX = CRX (Homo sapiens, UniProt O43186 1-299); details: protein: recombinant; tags: N-terminal GST; dsDNA, one strand shown
# Chain of CRX (O43186 whole entry): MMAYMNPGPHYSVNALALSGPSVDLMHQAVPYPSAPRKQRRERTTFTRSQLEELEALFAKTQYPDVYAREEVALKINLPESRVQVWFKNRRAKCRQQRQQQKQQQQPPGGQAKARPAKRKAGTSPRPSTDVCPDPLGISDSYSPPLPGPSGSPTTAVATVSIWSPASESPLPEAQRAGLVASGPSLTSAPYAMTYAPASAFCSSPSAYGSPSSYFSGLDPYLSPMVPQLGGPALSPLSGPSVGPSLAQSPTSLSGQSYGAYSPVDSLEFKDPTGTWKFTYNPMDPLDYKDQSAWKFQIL
# Method in brief: as §1
# ETV1 = ETV1 (Homo sapiens, UniProt P50549 1-477); details: protein: recombinant; tags: N-terminal GST; dsDNA, one strand shown
# Chain of ETV1 (P50549 whole entry): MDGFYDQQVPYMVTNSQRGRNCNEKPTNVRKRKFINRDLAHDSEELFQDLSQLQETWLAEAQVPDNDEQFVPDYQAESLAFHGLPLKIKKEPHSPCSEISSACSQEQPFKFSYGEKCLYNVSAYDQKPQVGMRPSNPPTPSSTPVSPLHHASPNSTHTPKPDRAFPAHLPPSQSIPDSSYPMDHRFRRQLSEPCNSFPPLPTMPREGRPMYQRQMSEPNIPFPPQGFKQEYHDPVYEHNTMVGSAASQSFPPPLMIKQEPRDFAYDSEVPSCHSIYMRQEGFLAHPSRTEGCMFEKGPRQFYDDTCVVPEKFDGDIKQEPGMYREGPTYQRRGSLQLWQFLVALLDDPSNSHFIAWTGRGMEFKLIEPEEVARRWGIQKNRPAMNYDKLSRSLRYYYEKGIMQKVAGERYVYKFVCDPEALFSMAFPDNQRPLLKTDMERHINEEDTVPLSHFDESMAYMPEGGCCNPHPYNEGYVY
# Method in brief: as §1
sequence,measurement,setting,value
TTTGCA,binding signal,FLI1,"1.27 fold enrichment (6-mer frequency, TF over GST control)"
same,binding signal,ELK1,"1.33 fold enrichment (6-mer frequency, TF over GST control)"
same,binding signal,GABPA,"1.34 fold enrichment (6-mer frequency, TF over GST control)"
same,binding signal,ERG,"1.29 fold enrichment (6-mer frequency, TF over GST control)"
same,binding signal,ELF1,"1.32 fold enrichment (6-mer frequency, TF over GST control)"
same,binding signal,EHF,"1.19 fold enrichment (6-mer frequency, TF over GST control)"
same,binding signal,SPI1,"1.22 fold enrichment (6-mer frequency, TF over GST control)"
same,binding signal,SPIB,"1.29 fold enrichment (6-mer frequency, TF over GST control)"
same,binding signal,ELK3,"1.32 fold enrichment (6-mer frequency, TF over GST control)"
same,binding signal,FEV,"1.18 fold enrichment (6-mer frequency, TF over GST control)"
same,binding signal,ETV5,"1.22 fold enrichment (6-mer frequency, TF over GST control)"
same,binding signal,HSF1,"1.26 fold enrichment (6-mer frequency, TF over GST control)"
same,binding signal,SPIC,"1.23 fold enrichment (6-mer frequency, TF over GST control)"
same,binding signal,ELF4,"1.29 fold enrichment (6-mer frequency, TF over GST control)"
same,binding signal,ELK4,"1.3 fold enrichment (6-mer frequency, TF over GST control)"
same,binding signal,ETV2,"1.24 fold enrichment (6-mer frequency, TF over GST control)"
same,binding signal,ELF3,"1.28 fold enrichment (6-mer frequency, TF over GST control)"
same,binding signal,CRX,"1.48 fold enrichment (6-mer frequency, TF over GST control)"
same,binding signal,ETV1,"1.29 fold enrichment (6-mer frequency, TF over GST control)"
